According to PubChem BioAssay AID1159580 (chemical genetic matrix, 2015):
The whole screen tested about 5,500 compounds, of which about 2,000 (36%) were called active. Inconclusive results (about 18%) are left out. Cut-off read from the data, not from the text of the source: active = normalized growth mostly below about 0.91 (no sharp cut-off); inconclusive = no clear call, values can overlap the other calls; inactive = mostly above about 0.92. The list shows a part of the results.

Experiment: chemical genetic growth profiling, strain panel (AID 1159580);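 note: tested at 20 µM; growth read once vehicle control cultures reached saturation at 30 °C; 1 = growth at the plate median or of vehicle wells; lower values mean less growth of the strain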
Settings: S. cerevisiae deletion strains, growth OD
[1] = locus YAL013W, strain DEP1, stronger effect = lower value
[2] = locus YBR229C, strain ROT2, stronger effect = lower value
[3] = locus YCL061C, strain MRC1, stronger effect = lower value
[4] = locus YDL101C, strain DUN1, stronger effect = lower value
[5] = locus YDL134C, strain PPH21, stronger effect = lower value
[6] = locus YDR150W, strain NUM1, stronger effect = lower value
[7] = locus YEL061C, strain CIN8, stronger effect = lower value
[8] = locus YGR078C, strain PAC10, stronger effect = lower value
[9] = locus YHR030C, strain SLT2, stronger effect = lower value
[10] = locus YHR087W, strain rtc3, stronger effect = lower value
[11] = locus YJL187C, strain SWE1, stronger effect = lower value
[12] = locus YJR043C, strain POL32, stronger effect = lower value
[13] = locus YJR075W, strain HOC1, stronger effect = lower value
[14] = locus YLR039C, strain RIC1, stronger effect = lower value
[15] = locus YLR058C, strain SHM2 (second series), stronger effect = lower value
[16] = locus YLR085C, strain ARP6, stronger effect = lower value
[17] = locus YLR262C, strain YPT6, stronger effect = lower value
[18] = locus YML094W, strain GIM5, stronger effect = lower value
[19] = locus YMR219W, strain ESC1, stronger effect = lower value
[20] = locus YMR263W, strain SAP30, stronger effect = lower value
[21] = locus YMR307W, strain GAS1, stronger effect = lower value
[22] = locus YNL153C, strain GIM3, stronger effect = lower value
[23] = locus YNL298W, strain CLA4 (second series), stronger effect = lower value
[24] = locus YNL322C, strain KRE1, stronger effect = lower value
[25] = locus YNR030W, strain Alg12, stronger effect = lower value
[26] = locus YOL006C, strain TOP1, stronger effect = lower value
[27] = locus YPL055C, strain LGE1, stronger effect = lower value
[28] = locus YPL241C, strain CIN2, stronger effect = lower value
[29] = locus YPR135W, strain CTF4, stronger effect = lower value
[30] = locus YKL190W, strain CNB1, stronger effect = lower value

Measured: normalized growth

CCOC(=O)/C(C#N)=C/Nc1ccc2c(c1)OCO2
active: [9] 0.4 | [13] 0.889 | [16] 0.772 | [17] 0.816
inactive: [1] 0.992 | [2] 0.985 | [3] 1.01 | [4] 1.07 | [5] 0.963 | [6] 1 | [7] 0.989 | [8] 0.98 | [10] 0.986 | [11] 0.982 | [12] 0.989 | [14] 0.795 | [15] 0.971 | [18] 1.03 | [19] 0.981 | [20] 0.96 | [21] 0.884 | [22] 1.02 | [23] 0.905 | [24] 0.97 | [25] 0.946 | [26] 0.804 | [27] 0.976 | [28] 0.966 | [29] 0.786

Cc1ccc(Cl)cc1NC(=S)N(CCC#N)/N=C\c1ccc2c(c1)OCO2
inactive: [1] 0.997 | [2] 1 | [4] 1 | [6] 1.02 | [7] 1 | [8] 0.991 | [9] 0.953 | [10] 0.995 | [11] 0.995 | [12] 1 | [13] 1.02 | [30] 0.98 | [14] 0.936 | [15] 1.01 | [16] 0.925 | [17] 0.973 | [18] 0.975 | [19] 1 | [20] 1.03 | [21] 0.853 | [22] 1.02 | [23] 0.981 | [24] 0.989 | [25] 0.974 | [26] 0.998 | [27] 1.04 | [28] 0.985 | [29] 1.1

Cc1ccc(S(=O)(=O)N2CCC(N)=N2)cc1
inactive: [1] 1.03 | [2] 0.954 | [3] 1.03 | [4] 1.05 | [5] 0.984 | [6] 1.02 | [7] 0.997 | [8] 1.02 | [9] 1.1 | [10] 1.01 | [11] 0.999 | [12] 1.05 | [13] 1.02 | [30] 1 | [14] 1 | [15] 0.992 | [16] 1.02 | [17] 0.99 | [18] 1 | [19] 0.995 | [20] 1.02 | [21] 0.997 | locus YNL128W, strain TEP1, stronger effect = lower value 1.01 | [22] 1.02 | [23] 1.04 | [24] 1 | [25] 0.992 | [27] 1 | [28] 1 | [29] 1.08

CC(C)(C)NCC(O)COc1cccc2c1CCCC2=O (configuration not stated)
inactive: locus YAL021C, strain ccr4, stronger effect = lower value 0.97 | locus YAL026C, strain drs2, stronger effect = lower value 0.976 | locus YAL030W, strain snc1, stronger effect = lower value 0.985 | locus YBL061C, strain skt5, stronger effect = lower value 0.981 | locus YBR009C, strain hhf1, stronger effect = lower value 1 | locus YBR023C, strain chs3, stronger effect = lower value 0.983 | locus YBR171W, strain sec66, stronger effect = lower value 0.934 | locus YBR231C, strain swc5, stronger effect = lower value 0.98 | locus YBR279W, strain paf1, stronger effect = lower value 0.979 | locus YCL011C, strain gbp2, stronger effect = lower value 0.992 | locus YCL016C, strain dcc1, stronger effect = lower value 1.02 | [3] 0.957 | locus YCL069W, strain vba3, stronger effect = lower value 0.952 | locus YCR088W, strain abp1, stronger effect = lower value 0.981 | locus YDL005C, strain med2, stronger effect = lower value 0.987 | locus YDL040C, strain nat1, stronger effect = lower value 0.978 | locus YDR001C, strain nth1, stronger effect = lower value 0.976 | locus YDR069C, strain doa4, stronger effect = lower value 0.987 | locus YDR137W, strain rgp1, stronger effect = lower value 0.983 | locus YDR159W, strain sac3, stronger effect = lower value 0.967 | locus YDR195W, strain ref2 0.966 | locus YDR297W, strain sur2, stronger effect = lower value 0.981 | locus YDR334W, strain swr1, stronger effect = lower value 0.937 | locus YDR335W, strain msn5, stronger effect = lower value 0.989 | locus YDR392W, strain spt3, stronger effect = lower value 0.992 | locus YEL003W, strain gim4, stronger effect = lower value 0.994 | locus YEL037C, strain rad23, stronger effect = lower value 0.973 | locus YEL061C, strain CIN8 (second series), stronger effect = lower value 0.961 | locus YER015W, strain faa2, stronger effect = lower value 0.981 | locus YER016W, strain bim1, stronger effect = lower value 1.01 | locus YER111C, strain swi4, stronger effect = lower value 0.982 | locus YER155C, strain BEM2 (second series), stronger effect = lower value 0.986 | locus YFR010W, strain ubp6, stronger effect = lower value 0.95 | locus YGL167C, strain pmr1, stronger effect = lower value 0.984 | locus YGL173C, strain kem1, stronger effect = lower value 0.977 | locus YGL227W, strain vid30, stronger effect = lower value 0.964 | locus YGL240W, strain doc1, stronger effect = lower value 0.984 | locus YGL253W, strain hxk2, stronger effect = lower value 0.99 | locus YHR013C, strain ard1, stronger effect = lower value 0.988 | locus YHR027C, strain rpn1, stronger effect = lower value 0.996 | [9] 0.954 | locus YHR079C, strain IRE1, stronger effect = lower value 0.954 | locus YHR142W, strain chs7, stronger effect = lower value 0.986 | locus YJL092W, strain hpr5, stronger effect = lower value 0.99 | locus YJL095W, strain BCK1 (second series), stronger effect = lower value 0.988 | locus YJL095W, strain BCK1, stronger effect = lower value 0.98 | locus YJL115W, strain asf1, stronger effect = lower value 0.959 | locus YJL129C, strain trk1, stronger effect = lower value 0.97 | locus YJL154C, strain vps35, stronger effect = lower value 0.981 | locus YJL164C, strain tpk1, stronger effect = lower value 1 | locus YJL166W, strain qcr8, stronger effect = lower value 0.976 | [11] 0.989 | locus YJR066W, strain TOR1, stronger effect = lower value 0.943 | locus YKL160W, strain elf1, stronger effect = lower value 1.01 | locus YKR026C, strain gcn3, stronger effect = lower value 0.983 | locus YKR091W, strain srl3, stronger effect = lower value 0.986 | locus YLL001W, strain dnm1, stronger effect = lower value 0.985 | locus YLL026W, stronger effect = lower value 0.993 | locus YLL041C, strain sdh2, stronger effect = lower value 1.01 | locus YLR027C, strain aat2, stronger effect = lower value 1.01 | locus YLR113W, strain HOG1, stronger effect = lower value 1.01 | locus YLR221C, strain rsa3, stronger effect = lower value 0.999 | locus YLR258W, strain gsy2, stronger effect = lower value 0.969 | locus YLR262C, strain YPT6 (second series), stronger effect = lower value 0.971 | locus YLR320W, strain mms22, stronger effect = lower value 0.965 | locus YLR342W, strain FKS1, stronger effect = lower value 0.992 | locus YLR357W, strain rsc2, stronger effect = lower value 0.991 | locus YLR370C, strain arc18, stronger effect = lower value 0.984 | locus YLR384C, strain iki3, stronger effect = lower value 0.973 | locus YML120C, strain ndi1, stronger effect = lower value 1.01 | locus YMR058W, strain fet3, stronger effect = lower value 0.982 | locus YMR125W, strain sto1, stronger effect = lower value 0.958 | locus YMR129W, stronger effect = lower value 0.992 | locus YMR205C, strain PFK2, stronger effect = lower value 0.989 | locus YMR231W, strain pep5, stronger effect = lower value 0.983 | locus YNL071W, strain lat1, stronger effect = lower value 0.958 | locus YNL183C, strain NPR1, stronger effect = lower value 0.952 | locus YNL209W, strain ssb2, stronger effect = lower value 0.984 | locus YNL248C, strain rpa49, stronger effect = lower value 0.98 | locus YNL322C, strain KRE1 (second series), stronger effect = lower value 1.01 | locus YNR049C, strain mso1, stronger effect = lower value 0.993 | locus YOR001W, strain rrp6, stronger effect = lower value 0.944 | locus YOR070C, strain gyp1, stronger effect = lower value 0.992 | locus YOR080W, strain dia2, stronger effect = lower value 1 | locus YOR083W, strain WHI5, stronger effect = lower value 1.02 | locus YOR106W, strain vam3, stronger effect = lower value 0.977 | locus YOR231W, strain MKK1, stronger effect = lower value 0.977 | locus YOR265W, strain rbl2, stronger effect = lower value 0.979 | locus YOR270C, strain vph1, stronger effect = lower value 0.95 | locus YOR290C, strain snf2, stronger effect = lower value 1.03 | locus YPL051W, strain arl3, stronger effect = lower value 1.01 | locus YPL078C, strain atp4, stronger effect = lower value 1 | locus YPL106C, strain sse1, stronger effect = lower value 0.975 | locus YPL240C, strain hsp82, stronger effect = lower value 0.996 | locus YPL256C, strain CLN2, stronger effect = lower value 0.969
